A selection: hits, their analogues and other compounds. The true share with any hit is near 19%.
TDP1 cell noCPT: qHTS for Inhibitors of human tyrosyl-DNA phosphodiesterase 1 (TDP1): qHTS in cells in absence of CPT; Potency, µM (series often up to 46.2 µM), actives largely listed as inhibitors; DT40 Tdp1-/- hTDP1 cells, no CPT, ATP luminescence, 48 h; 420,000 tested, 15% active; AID 686978, 2013; note: nearly all actives have a fitted effect of over 55% in size
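Stably hTDP1-transfected Tdp1-null chicken DT40 cells were treated with library compounds minus camptothecin and grown for at least 48 hr at 37 °C, after which cellular ATP was quantified by luminescence.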
TDP1 cell CPT: DT40-hTDP1 cell growth loss with CPT. chicken DT40 Tdp1-/-;hTDP1 cells + 20 nM CPT, ATP luminescence, 48 h. 420,000 tested, 12% active. Potency, µM (series often up to 46.2 µM), hits mostly inhibitors; note: nearly all actives have a fitted effect of over 55% in size
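Cell growth measured by CellTiter-Glo luminescence after a minimum 48 h, 37 C compound exposure with 20 nM CPT in Tdp1-knockout DT40 cells stably expressing hTDP1, seeded 400/well; qHTS titration format.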
HT1080-NT tox: kills 2HG-producing HT-1080-NT fibrosarcoma cells | Potency, µM (series often up to 46.1 µM), actives largely listed as cytotoxic | HT-1080-NT fibrosarcoma viability, CellTiter-Glo ATP luminescence, 48 h | 360,000 tested, 1.6% active;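 note: NT is the 2HG producing partner of a matched IDH1 knockdown line; nearly all actives have a fitted effect of over 55% in size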
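Luminescent CellTiter-Glo readout after 48 hours of compound exposure at 37 degrees C defined viability of HT-1080-NT cells. Activity was normalized to DMSO wells and cell-free media wells; concentration-response curves were fitted and assigned curve classes.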
IL-1B inflam inh: inhibitors of inflammasome signaling (IL-1 beta secretion) | THP-1 LPS/ATP IL-1B secretion, AlphaLISA, 16 h; active compounds read low | activity change, % at 57.5 µM | 360,000 tested, 4.7% active | AID 743279; in the data active = activity change below about -50%; inconclusive = mostly about -30% to -49%
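Secreted IL-1B measured by AlphaLISA bead assay after 16 h compound exposure of THP-1 cells; compounds (final up to 57.5 uM) added 1 h before LPS (250 ng/mL) and ATP (1.25 mM) stimulation; lower signal means less secretion.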
HT1080 IDH1KD tx: HT-1080 IDH1 knockdown cell toxicity (counter line). HT-1080 IDH1 knockdown viability, ATP luminescence, 48 h. Potency, µM (highest dose often 46.1 µM), hits mostly cytotoxic. 360,000 tested, 2% active. AID 686971
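Using the IDH1-knockdown HT-1080 line run in the same batch and compound series as the NT line, viability after 48 h at 37 °C was determined by CellTiter-Glo luminescence and expressed as % activity.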
Each line names hits and unclear results; the compound was inactive in the other large screens. Unless noted, calls come from the whole dose curve; as a rule, active = well fitted curve in the direction sought with a large enough effect; inconclusive = small, poorly fitted or top-dose-only effect, or another doubt; inactive = no such curve, though single readings can be large; an effect the other way counts as inactive or inconclusive.

CCNCc1cc(Cl)c(OCc2ccccc2)c(OCC)c1	TDP1 cell noCPT inconclusive, TDP1 cell CPT inconclusive, HT1080-NT tox 16µM, IL-1B inflam inh -93, HT1080 IDH1KD tx inconclusive
CCOc1cc(-c2nnc(-c3ccco3)o2)cc(OCC)c1OCC	TDP1 cell noCPT 12µM, TDP1 cell CPT 18µM
CC(C)N=c1scc(-c2ccco2)n1/N=C/c1ccc(O)c(O)c1	TDP1 cell noCPT 1.5µM, TDP1 cell CPT 1.6µM
COc1cc(CC(=O)Nc2ccc(N3CCOCC3)cc2)cc(OC)c1OC	none
Nc1ccc(S(=O)(=O)N2CCCC2)cc1Cl	none
COc1ccc(CNC(=O)c2ccc3nc(CCc4ccccc4)oc3c2)cc1OC	TDP1 cell noCPT 16.4µM, TDP1 cell CPT 18.4µM (no result: HT1080-NT tox, IL-1B inflam inh, HT1080 IDH1KD tx)
COc1cc(CNc2ccc(N3CCOCC3)cc2)cc(Br)c1OC	TDP1 cell noCPT 16µM, TDP1 cell CPT inconclusive
O=C(Cc1ccc(F)cc1)N1CCC(CC2CC(c3cccc(Br)c3)=NO2)(C(=O)NCC2CCCCC2)CC1 (centres undefined)	TDP1 cell noCPT inconclusive, TDP1 cell CPT inconclusive, IL-1B inflam inh inconclusive
O=C(C[C@@H]1C/C=C/CC[C@@H](Cc2ccc(F)cc2)C(=O)O[C@H](c2ccccc2)CNC1=O)NCCO	TDP1 cell noCPT inconclusive, TDP1 cell CPT inconclusive
Oc1ccc(/C=N/n2c(-c3ccco3)csc2=Nc2cccnc2)c(O)c1	TDP1 cell noCPT 15µM, TDP1 cell CPT 12µM
CSc1ccc(C(O)c2ncc(-c3ccc(F)cc3)[nH]2)cc1 (centres undefined)	TDP1 cell noCPT 15µM, TDP1 cell CPT 29µM
COc1ccccc1N1CCN(S(=O)(=O)CCNC(=O)C(C)Oc2ccccc2)CC1 (centres undefined)	TDP1 cell noCPT inconclusive, TDP1 cell CPT inconclusive
O=C(NCC(c1ccco1)N1CCN(c2ccccc2F)CC1)C(=O)NC1CCCC1 (centres undefined)	TDP1 cell noCPT 9.2µM, TDP1 cell CPT inconclusive
CN1OC[C@@H]2CN(C(=O)Nc3ccccc3)[C@H](c3ccc(N4CCCCC4)cc3)C[C@@H]21	TDP1 cell CPT inconclusive
N#Cc1ccc(-c2nc3c4ccccc4ccn3c2Cc2cccc(Cl)c2)cc1	TDP1 cell noCPT 18µM, TDP1 cell CPT 16µM
O=C(c1ccc2c(c1)OCO2)N(CC1CCCO1)C1(C(=O)NC2CCCCC2)CCCCC1 (centres undefined)	TDP1 cell noCPT inconclusive, TDP1 cell CPT inconclusive
COc1ccc(/C=N/n2c(N)nc3ccccc32)cc1OC	IL-1B inflam inh -60
CCn1c(=O)c(CCC(=O)NCC2CCCO2)c(C)c2c(C)nn(-c3ccc(C)cc3)c21 (centres undefined)	TDP1 cell noCPT inconclusive, TDP1 cell CPT 23µM
CC(C)(C)NC(=O)CN(c1cccc([N+](=O)[O-])c1)S(=O)(=O)c1ccccc1	none
CC(OC(=O)Cn1cc(C(F)(F)F)ccc1=O)C(=O)N(C)c1ccccc1 (centres undefined)	none
O=C(CN1C(=O)CCc2cc(S(=O)(=O)N3CCCCC3)ccc21)NCc1ccc(Cl)cc1	TDP1 cell noCPT 15µM, TDP1 cell CPT 21µM (no result: HT1080-NT tox, IL-1B inflam inh, HT1080 IDH1KD tx)
COCCC(C(=O)Oc1c(C(C)(C)C)cc(C)cc1C(C)(C)C)c1ccccc1 (centres undefined)	TDP1 cell noCPT inconclusive, TDP1 cell CPT inconclusive, HT1080-NT tox inconclusive
CSc1ccc(/C=C2\C=Cc3cc([N+](=O)[O-])ccc32)cc1	TDP1 cell noCPT 16µM, TDP1 cell CPT 11µM (no result: HT1080-NT tox, IL-1B inflam inh, HT1080 IDH1KD tx)
CCn1c(=O)c(CCC(=O)N2CCN(c3ccccn3)CC2)c(C)c2c(C)nn(-c3cccc(C)c3)c21	TDP1 cell noCPT inconclusive, TDP1 cell CPT 15µM
O=C(NCc1cccnc1)c1ccc(COc2ccc(Cl)cc2)cc1	TDP1 cell noCPT 10µM, TDP1 cell CPT 16µM, HT1080 IDH1KD tx inconclusive
Cc1ccc2c(c1)N1C(=O)c3ccccc3C1C1=C(CC(C)(C)CC1=O)N2 (centres undefined)	none
O=C(c1ccc(F)cc1)N1CCN(Cc2ccccc2)CC1	none
O=C(Nc1c(Cl)cc(Cl)cc1C(=O)NCc1cccnc1)c1ccc(Cl)cc1Cl	TDP1 cell noCPT inconclusive
O=C1/C(=C\c2ccccn2)SC(=S)N1Nc1ncc(C(F)(F)F)cc1Cl	none
CCNc1ccc(C(=O)OCC(=O)c2cc(C)n(Cc3ccc4c(c3)OCO4)c2C)cc1[N+](=O)[O-]	TDP1 cell noCPT inconclusive, TDP1 cell CPT inconclusive
COc1ccc(/C=N/Nc2ncccc2[N+](=O)[O-])c(OC)c1	TDP1 cell noCPT inconclusive
CN1CCN(NC(=O)CC(C)(C)C)CC1	none
COc1ccccc1CNC(=O)c1cnn(-c2ccc(F)cc2F)c1C1CCN(C(=O)OC(C)(C)C)CC1	TDP1 cell noCPT inconclusive, TDP1 cell CPT 16µM (no result: HT1080-NT tox, IL-1B inflam inh, HT1080 IDH1KD tx)
CCCCC1CC1C(=O)Nc1ccc(OC)c(OC)c1 (centres undefined)	TDP1 cell CPT inconclusive
O=c1cc(CN(Cc2ccccc2)Cc2ccccc2)c2ccccc2o1	TDP1 cell noCPT inconclusive, TDP1 cell CPT inconclusive, HT1080 IDH1KD tx inconclusive
CC(=O)Nc1ccc(NC(=O)CSc2ncc(C(=O)Nc3ccc(Cl)cc3)c(=O)n2C)cc1	TDP1 cell noCPT inconclusive, TDP1 cell CPT inconclusive, HT1080 IDH1KD tx inconclusive
CCCCC1=C([O-])C2N=CC=CC2=[N+](c2ccccn2)C1=O (centres undefined)	TDP1 cell noCPT inconclusive
COc1ccccc1NS(=O)(=O)c1cc(C(=O)NCc2ccco2)ccc1C	IL-1B inflam inh -63
CC(C)C(NC(=O)Cc1ccccc1)C(=O)N1CCN(c2cccc(Cl)c2)CC1 (centres undefined)	TDP1 cell noCPT 3.3µM, TDP1 cell CPT 4.6µM
CCOC(=O)Cc1cnc(NC(=O)CSc2nc3ncnc(N)c3[nH]2)s1	none
CC(C)[C@H]1CN=C2N(CCNC(=O)CCC3CCCCC3)[C@H](Cc3ccc(O)cc3)CN21	TDP1 cell noCPT 8.2µM, TDP1 cell CPT 13µM
Cn1c(N)c(C(=O)COC(=O)Cc2c(F)cccc2Cl)c(=O)n(C)c1=O	none
CCOC(=O)/C(C#N)=C/Nc1ccsc1C(C)=O	none
O=S(=O)(CC=CCS(=O)(=O)c1ccccc1)c1ccccc1	none
CCC(Sc1nc2n[nH]c(C)c2c(=N)n1-c1cccc(Cl)c1C)C(=O)N(CC)CC (centres undefined)	TDP1 cell noCPT inconclusive, TDP1 cell CPT inconclusive

Bioassay records (PubChem)
